Compounds with a hit are over-represented: about 8% of the library has one in this group of screens.
MARV entry inh = inhibitors of Marburg virus binding or cell entry | Marburg virus pseudotyped entry inhibition, cell reporter | Potency, µM (doses to about 37.8 µM), for inactives: at the top dose activity change, negative = inhibition, hits mostly inhibitors | 300,000 tested, 1.8% active; calls by dose curve; tested in HEK293 cells; note: potency is the fitted concentration of half-maximal effect; % is set by controls: 0 for no effect and ±100 for the full control effect
FMDV antiviral = blocks foot and mouth disease virus; FMDV antiviral cell-based qHTS; Potency, µM (top dose mostly 57.9 µM), for inactives: top-dose activity change, negative = inhibition, usual class: inhibitors; 410,000 tested, 1.2% active; AID 1159524; calls by dose curve; tested in HEK293T cells; note: read-out not given here; potency is the fitted concentration of half-maximal effect; % is set by controls: 0 for no effect and ±100 for the full control effect; nearly all actives have a fitted effect of over 45% in size
LASV entry inh = Lassa virus entry inhibition | Lassa virus pseudotype entry inhibition, cell reporter | Potency, µM (doses to about 37.9 µM), for the others: at the top dose activity change, negative = inhibition, hits mostly inhibitors | 300,000 tested, 1.2% active | AID 540256; calls by dose curve; tested in HEK293 cells; note: potency is the fitted concentration of half-maximal effect; % is set by controls: 0 for no effect and ±100 for the full control effect; nearly all actives have a fitted effect of over 50% in size
HCMV antiviral = human cytomegalovirus inhibition. HFF cells, HCMV-luciferase reporter, 72 h; stronger effect = lower value. activity change, negative = inhibition, % at 57.5 µM. 410,000 tested, 4.5% active; in the data active = activity change below about -60%; inconclusive = no clear call, values can overlap the other calls; inactive = above about -39%; note: % is set by controls: 0 for no effect and ±100 for the full control effect
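Screen run at 2 compound doses on HFFs infected with reporter HCMV, MOI 1 PFU/cell. Luciferase activity from cell lysates at 72 h post infection gave inhibition relative to buffer-only and Salinomycin wells.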
HCV inhibitor = inhibitors of hepatitis C virus infection; Huh7.5.1 HCVcc-Cre infection, luciferase reporter, 44 h; Potency, µM (top dose mostly 41.8 µM), without a hit: at the highest dose activity change, negative = inhibition, hits mostly inhibitors; 340,000 tested, 3.4% active; AID 651820; active = well fitted inhibition curve with a large enough effect; inconclusive = small, poorly fitted or top-dose-only effect, or another doubt; inactive = no such curve, though single readings can be large or run the other way; note: potency is the fitted concentration of half-maximal effect; % is set by controls: 0 for no effect and ±100 for the full control effect
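Compounds are dispensed onto cells plated 4 h earlier at 1,000 per well, with HCVcc-Cre virus (about 0.5 moi) added next. Following 44 h of culture, luminescent signal is measured for 15 sec after 15 min with substrate at room temperature.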
SARS PLpro yeast = inhibitors of SARS-CoV papain-like protease in yeast; S. cerevisiae expressing SARS-CoV PLpro, growth rescue; Potency, µM (highest dose often 32.9 µM), for the others: at the highest dose activity, positive = growth rescue, hits mostly activators; 330,000 tested, 0.19% active; calls by dose curve; note: potency is the fitted concentration of half-maximal effect; 0% is about no effect; nearly all actives have a fitted effect of over 55% in size
Active calls of the source: *; ? = inconclusive; · = not tested or not shown; [ ] = dose if it differs, or a comment.

SMILES	MARV entry inh	FMDV antiviral	LASV entry inh	HCMV antiviral	HCV inhibitor	SARS PLpro yeast
COc1cc2c(C(=O)N3CCN(C)CC3)c(C)n(C)c2cc1Br	-7.6%	0.0%	-5.9%	2.6	-15.6%	1.9%
C[C@H](OC(=O)c1[nH]cnc1C(=O)N1CCN(C(=O)OC(C)(C)C)CC1)c1ccccc1	·	?	·	14.3	?	-3.9%
Cc1c(CN(C)C(=O)c2sc3cc(Cl)ccc3c2Cl)cnn1C	?	0.0%	-22.2%	-84.1*	22.4µM*	-3.9%
CC(=O)c1sc(NC(=O)CN2C(=O)C3CCCCC3C2=O)nc1-c1ccccc1 (stereo not drawn)	·	7.6%	·	63.7	10.7%	5.9%
CCCCc1ccc(NC(=O)c2cc(-c3ccc(C)c(F)c3)on2)cc1	5.4%[46.1 µM]	4.5%	-2.1%[46.1 µM]	2.8	·	·
COc1ccc(/C=C\C(=O)CC(O)(c2ccccc2)C(F)(F)F)cc1 (stereo not drawn)	-19.2%	20µM*	?	62.8	-5.8%	-28.3%
N#Cc1ccc(-c2ccc(OCC(=O)NCC(=O)Nc3ccc(F)c(F)c3F)cc2)cc1	?	0.0%	1.7%	-60.0*	4.2%	9.5%
COc1cccc(Cn2c(=O)c(-c3cccs3)nc3cnc(OCc4ccccc4)nc32)c1	·	-14.3%	·	·	·	·
Cc1cc(NCCCN2CCOCC2)n2nc(C)c(-c3ccccc3)c2n1	?	-16.5%	3.8%	44.0	-26.1%	8.1%
Cc1ccc(NC(=O)CN(C)C(=O)Cn2ncc(Cl)c(Cl)c2=O)cc1	5.01µM*	0.0%	15.8µM*	-99.9*	3.16µM*	-18.8%
CN(C)c1nnnn1-c1ccc(Oc2ncc(C(F)(F)F)cc2Cl)cc1	?	?	-29.0%	?	-20.2%	-3.4%
CC(C)(C)c1ccc(-n2ncc3c2CCCC3NC(=O)C2=NNC(=O)CC2)cc1 (stereo not drawn)	·	?	·	-81.3*	?	-4.2%
COc1ccc(-c2cn3cccnc3n2)cc1NC(=O)Nc1cc(C)ccc1C	?	5.3%	?	-69.4*	·	5.4%
CCOC(=O)c1cc2c(=O)n3ccccc3nc2n(CC2CCCO2)c1=NC(=O)c1ccc(OCC)cc1 (stereo not drawn)	-29.3%[46.1 µM]	-23.3%	-0.4%[46.1 µM]	10.6	·	·
COc1ccc(C(=O)NCC(c2ccc(N(C)C)cc2)N2CCCC2)c(OC)c1 (stereo not drawn)	·	-14.6%	-14.4%[46.1 µM]	-13.6	·	·
CCN(CC)c1ccc(S(=O)(=O)N2CCOCC2)cc1NC(=O)CN1CCc2ccccc2C1	?	?	?	-69.5*	?	-0.3%
Cc1ccc(NC2=CC(c3ccccc3F)N(c3ccc(C)cc3)C2=O)cc1 (stereo not drawn)	-10.4%[46.1 µM]	2.7%	0.9%[46.1 µM]	22.0	·	·
O=c1[nH]c(=S)[nH]c(O)c1N=Nc1ccc(SC(F)F)cc1	?	-41.2%	3.98µM*	-61.4*	0.6%	-0.2%
COc1ccc2c(c1)c1c(c(=O)n(-c3ccccc3C)c(=O)n1CC(=O)N1CCCC1)n2C	·	-4.2%	6.3%[46.1 µM]	-3.5	·	·
CCOCCCNC(=S)NCCCNc1nc2ccc(C)cc2cc1C#N	·	·	·	-90.6*	·	0.1%
COc1ccc(-c2ccc(=O)n(Cc3c(F)cccc3Cl)n2)cc1	·	-8.0%	·	-25.5	?	-1.9%
c1ccc(CNc2ncnc3ccc(-c4ccc5c(c4)OCO5)cc23)cc1	·	3.2%	·	·	·	·
COc1ccccc1C(=O)N1CCCC(c2nc(SCCN3CCOCC3)ncc2C)C1 (stereo not drawn)	·	-2.4%	·	·	·	·
COc1ccc(CCNC(=O)/C=C/c2ccc3ccccc3n2)cc1OC	?	28.2µM*	·	-99.6*	?	-3.3%
CCOC(=O)c1ccc(NC(=O)c2cccc(S(=O)(=O)N3CCN(C(C)=O)CC3)c2)cc1	-13.7%[46.1 µM]	0.6%	-13.1%[46.1 µM]	-39.6	10µM*	0.1%
SMILES	MARV entry inh	FMDV antiviral	LASV entry inh	HCMV antiviral	HCV inhibitor	SARS PLpro yeast
CC(C)c1nc2oc3c(NCC4CCCO4)ncnc3c2c2c1CCC2 (stereo not drawn)	?	?	?	-5.0	11.2µM*	-3.6%
Cc1nc2cc(NC(=O)[C@@H]3C[C@@H](Sc4ccccn4)CN3Cc3ccccc3)ccc2s1	·	20.7%	·	·	·	·
C=CCN1C(=O)[C@@]2(CC(C)=CC[C@@H](C)O2)c2c(Br)cccc21	3.2%[14.2 µM]	·	·	·	·	·
O=C(Nc1nc2c(ccc3ccccc32)s1)c1ccco1	14.6µM*	0.2%	?	83.1	25.1µM*	-21.1%
CCOC(=O)Cn1c(=O)n(Cc2ccc(C)cc2)c(=O)c2cccnc21	·	-20.6%	·	0.0	0.794µM*	-0.3%
O=C(COC(=O)CNC(=O)c1ccccc1)Nc1nc(-c2ccccc2)cs1	?	59.8%	?	112.0	6.1%	-18.3%
CCOc1ccc(C(=O)N(Cc2sccc2C)C2CCS(=O)(=O)C2)cc1 (stereo not drawn)	1.4%[46.1 µM]	-2.3%	11.0%[46.1 µM]	51.9	·	·
Cc1cc(NCc2ccccn2)n2ncc(-c3ccccc3)c2n1	?	1.3%	?	-66.2*	2.82µM*	-2.5%
Cc1ccc(-n2c(SCC(=O)Nc3cc(C)on3)nc3c([nH]c4ccccc43)c2=O)cc1	1.7%	-7.6%	·	-70.0*	?	1.3%
CC(=O)c1ccc(NC(=O)c2ccc([N+](=O)[O-])o2)cc1	·	44.9%	·	-104.7*	?	-16.0%
COc1ccc(C(=O)N2CCC3(CC2)c2ccccc2[C@@H](NC(=O)c2ccccn2)[C@@H]3OC)c(O)c1	·	47.0%	·	·	·	·
COc1cccc(NC(=S)NN2CCN(C)CC2)c1	6.9%	-16.4%	4.4%	-3.6	-10.4%	-3.1%
CCOC(=O)c1ccc(NC2=CC(=O)C(=O)c3ccccc32)cc1	?	-3.2%	?	19.8	-16.1%	-2.2%
C=CCN1[C@@H](C)[C@H](c2ccccc2)Oc2cccc(NCC(C)C)c2S1(=O)=O	·	·	·	-22.6	·	·
CC(C)c1ccc2c(c1)CC[C@H]1[C@](C)(CN)CCC[C@]21C	·	?	·	-97.8*	?	·
CCOc1ccc(N2CC(C(=O)Nc3ccc4c(c3)OCO4)CC2=O)cc1 (stereo not drawn)	?	29.3%	·	-64.0*	-3.3%	-0.7%
CS(=O)(=O)N1CCc2cc(-c3csc(NC(=O)Cc4cccs4)n3)ccc21	?	12.6µM*	13µM*	-94.2*	1.41µM*	-0.4%
COc1cc(-c2cccc(Cl)c2)cc2c1OCCN(C(=O)CCn1ccc(C)n1)C2	·	-14.8%	·	·	·	·
COC(=O)c1cc(=O)n(CCc2ccccc2F)c(=Nc2ccc(F)c(Cl)c2)s1	-6.1%	15.8µM*	·	?	7.94µM*	-1.9%
CCc1cccc2[nH]c3cc([N+](=O)[O-])ccc3c12	-24.9%[46.1 µM]	-15.3%	10.1%[46.1 µM]	-61.2*	?	-0.3%
O=C(c1cccc(S(=O)(=O)N2CCc3ccccc3C2)c1)N1CCN(c2ccc(O)cc2)CC1	-12.3%	-40.3%	?	-65.5*	?	?
COc1cc2c(cc1OC)CN1CCc3cc(OC)c(OC)cc3C1C2 (stereo not drawn)	·	·	·	14.4	·	·
